# Hits are enriched below; roughly 12% of the tested compounds scored in any of these assays.
# PLK1 PBD block: inhibitors of human PLK1 polo-box domain binding. P53350. Plk1 PBD binding of FITC phosphopeptide, fluorescence polarization. Potency, µM, inactives show max response, negative = inhibition, usual class: inhibitors. hit rate 2.8% among 360,000; also: series mostly up to about 57 µM; % is scaled to controls: 0 for no effect and ±100 for the full control effect; nearly all actives have a fitted effect of over 65% in size
# Sfp PPTase inh: inhibitors of Bacillus subtilis Sfp phosphopantetheinyl transferase. Q9F4F7. Biochemical Sfp PPTase activity, qHTS. Potency, µM, for the others: largest response in the series, negative = inhibition, usual class: inhibitors. hit rate 3.5% among 310,000. AID 1490;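 also: the enzyme is Sfp with the accession as filed and its product quenches rhodamine fluorescence; 0% = enzyme reaction without inhibitor and -100% = no enzyme wells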
#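 Reaction rates are the 30-min fluorescence difference (ex 525, em 598 nm) in wells containing 15 nM Sfp, 5 uM rhodamine-CoA and 12.5 uM BHQ-2-YbbR at pH 7.6 with 10 mM MgCl2.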
# JMJD2A Tudor: blocks the human JMJD2A Tudor domain; AlphaScreen JMJD2A-Tudor / H3K4me3 peptide binding; Potency, µM (top dose mostly 114 µM), for the others: at the top dose activity change, negative = inhibition, actives largely listed as inhibitors; hit rate 4.4% among 390,000; also: % is scaled to controls: 0 for no effect and ±100 for the full control effect; nearly all actives have a fitted effect of over 50% in size
# HP1b binding inh: HP1-beta chromodomain-methylated histone interaction inhibition; Potency, µM (doses to about 114 µM), inactives show at the top dose activity change, negative = inhibition, most hits filed as inhibitors; P83916; AlphaScreen HP1-beta / biotin-H3K9me3 peptide binding; hit rate 0.56% among 390,000; also: nearly all actives have a fitted effect of over 70% in size
#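 AlphaScreen: HP1-beta (50 nM) preformed 30 min with biotin-H3(1-18)K9me3 peptide (50 nM) in PBS pH 7.4, 0.01% Tween-20. Compound added for 30 min at RT, then streptavidin donor/nickel chelate acceptor beads (10 ug/mL) for 30 min.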
# G9a inh: G9a (human) methyltransferase inhibition. Q96KQ7. G9a H3K9 monomethylation, AlphaScreen, 2 h. Potency, µM (highest dose often 102 µM), for the others: at the highest dose activity, negative = inhibition, most hits filed as inhibitors. hit rate 8.8% among 350,000. AID 504332; also: % is scaled to controls: 0 for no effect and ±100 for the full control effect; nearly all actives have a fitted effect of over 75% in size
#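 Enzyme 20 nM + cpd, 15 min RT; add b-H3K9 pep 500 nM / SAM 20 uM; 2 h RT; anti-H3K9me1 Ab 0.5 ug/mL + SA donor / anti-rabbit acceptor beads 20 ug/mL each, 10 min; AlphaScreen read.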
# BAZ2B inh: inhibitors of human BAZ2B bromodomain. AlphaScreen BAZ2B-H3K14Ac peptide displacement. AID 504333. Q9UIF8. Potency, µM (series often up to 114 µM), without a hit: at the top dose activity change, negative = inhibition, most hits filed as inhibitors. hit rate 4.4% among 360,000; also: % is scaled to controls: 0 for no effect and ±100 for the full control effect; nearly all actives have a fitted effect of over 60% in size
#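 AlphaScreen displacement of biotin-H3(5-23)K14Ac peptide (50 nM final) from BAZ2B (50 nM final) in PBS pH 7.4, 0.01% Tween-20; complex preformed 30 min RT, then compounds (top 110 uM) 30 min RT, beads 20 min dark.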
# An asterisk follows results filed as active; u = inconclusive; x = no result given; [ ] = dose if it differs, or a comment. Calls follow the shape of the dose curve; as a rule, active = well fitted curve in the direction sought with a large enough effect; inconclusive = small, poorly fitted or top-dose-only effect, or another doubt; inactive = no such curve, though single readings can be large; an effect the other way counts as inactive or inconclusive. Potency is read from the fitted curve at half-maximal effect.
SMILES,PLK1 PBD block,Sfp PPTase inh,JMJD2A Tudor,HP1b binding inh,G9a inh,BAZ2B inh
Cc1oc(-c2ccc(Cl)cc2)nc1CN1CCCC(C(=O)N2CCOCC2)C1 (stereo not given),-10%,5%,-12%,39%,u,-14%[57.1 µM]
CN(CC(=O)Nc1ccc(Cl)cc1)S(=O)(=O)c1cccc2cccnc12,-10%,12%,-14%,54%,45µM*,9%
COC(=O)c1c(NC(=O)C2CCCO2)sc2c1CCC2 (stereo not given),-5%,-16%,-17%,2%,-10%[59 µM],-4%
CCOC(=O)CSc1nnc(CSc2nc(N)c3c(C)c(C)sc3n2)n1-c1ccccc1,-3%,3%,-28%,14%,45µM*,6%
COc1cccc(NC2=NCC(=O)N2Cc2cccs2)c1,-5%,-9%,-21%,32%,50µM*,-12%
CCNc1ncc2ncc(=O)n(Cc3ccc(F)cc3)c2n1,x,13%,x,x,15%[0.501 µM],x
CCOC(=O)N1C(=O)[C@@](CC)(c2ccccc2)N1C(=O)OCC,13µM*,-16%,1%,58%,x,-1%
COC(=O)C[C@H]1CC[C@H](NS(=O)(=O)c2cn(C)cn2)[C@@H](CO)O1,-16%,x,x,x,x,x
Cc1cc(C(C)(C)C)cc(S(=O)(=O)Nc2ccc(O)c(C(=O)O)c2)c1C,-18%,89µM*,-14%,26%,u,0%
O=C(NC(=S)Nc1ccccc1F)c1ccc(Br)o1,-19%,1%,-3%,1%,-27%,-30%
Nc1ccc(Nc2nc(-c3ccncc3)cs2)cc1,-6%,-4%,56µM*,-31%,40µM*,u
Cc1cc(NC(=O)c2c(-c3ccccc3Cl)noc2C)no1,0%,-6%,-1%,21%,-5%,15%
O=C(O)c1cc(O)c2c(c1)[C@H]([C@H]1c3cc(C(=O)O)cc(O)c3C(=O)c3c(O[C@@H]4O[C@H](CO)[C@@H](O)[C@H](O)[C@H]4O)cccc31)c1cccc(OC3O[C@H](CO)[C@@H](O)[C@H](O)[C@H]3O)c1C2=O (stereo not given in full),1.7µM*,x,0.32µM*,u,1.3µM*,0.79µM*
Cc1cc(C)n2nc(C(=O)OCC(=O)Nc3ccc(C)c(S(=O)(=O)N4CCOCC4)c3)nc2n1,-7%,x,-10%,16%,x,x
Cc1cccc(C(=O)n2cnnc2N)c1,-25%,7%,-4%,33%,22µM*,-27%
N#Cc1c(Cl)nsc1NCCN1CCOCC1,-11%,13%,3%,40%,-8%,-2%
Cc1cnc(CNc2ccnc(-c3ccccc3C(F)(F)F)n2)cn1,x,-9%,x,x,3%[0.501 µM],x
Cc1cc(C)cc(C(=O)NC(CC(N)=O)c2ccc(NC3CCCCCCC3)c([N+](=O)[O-])c2)c1 (stereo not given),11%,6%,-22%,29%,u,-34%
O=C(NC(=S)Nc1nc2c(s1)CSc1ccccc1-2)c1ccccc1,-15%,45µM*,-31%,-18%,3.5µM*,u
CCOC(=O)c1nn(-c2ccccc2C)c(=O)c(C#N)c1C,-6%,0%,-5%,21%,89µM*,6%
COc1ccc(C(=O)CCS(=O)(=O)c2ccc(C)cc2)cc1OC,12µM*,4%,-18%,49%,-22%,3%
CC1=C(C)C(=O)C(CCCCC#CCCCC#CCO)=C(C)C1=O,u,u,40µM*,u,19µM*,40µM*
COC(=O)CCCC[C@H]1SC[C@H]2NC(=O)N[C@]21O,x,40µM*,x,x,2.2µM*,0.89µM*
O=C(NCCc1nc2ccccc2[nH]1)/C(=C/c1ccco1)NC(=O)c1ccccc1Br,6%,u,-22%,27%,u,-10%
O=C(CC1CCCC1)NNC(=O)c1ccc(Br)cc1,-16%,x,-21%,19%,21%[12.7 µM],7%
Cc1nc2c(C(=O)NCc3ccccc3)c[nH]n2c(=O)c1Cc1ccccc1Cl,x,x,-23%,u,-25%[59 µM],-14%

# High-throughput results: PubChem, National Center for Advancing Translational Sciences (NCATS)
